Data as given in PubChem BioAssay (Tox21).
“And” between values parts separate entries of the source, which are not always exact repeats. Identical values can stand only once. Results filed as inconclusive are left out. Entries that show only a call come without a potency. The source made the active and inactive calls. The call rests on the fitted dose curve; in most records, active means well fitted cell-killing curve with a large enough effect in the repeat runs; inconclusive means weak or mixed curves, or effect the other way; inactive means flat fitted curve, though single readings scatter.

Assay: qHTS RealTime-Glo MT Cell Viability Assay in HEK293 cells - 24 hour (AID 1224886); further: nearly all actives have a fitted effect of over 50% in size
Conditions: RealTime-Glo luminescence; series mostly up to 76.8 µM
Source text: National Center for Advancing Translational Sciences [NCATS]
NIH Chemical Genomics Center [NCGC]
U.S. Environmental Protection Agency [EPA]
National Institutes of Environmental Health Sciences [NIEHS]
National Toxicology Program [NTP]
U.S. Food and Drug Administration [FDA]
Measure of cell viability is critical in the cell-base assay. Analysis of cell viability is necessary for the characterization of cell responses to cytotoxic drugs and environmental stress. A RealTime-Glo MT Cell Viability Assay to monitor cell viability in real time of continues cell culture during 40 hours of compound treatment was used to screen Tox21 10K library compounds in Hek293 cells. The RealTime-Glo MT Cell Viability Assay is a nonlytic, homogeneous, bioluminescent method to measure cell viability in real time using a simple, plate-based method. The assay involves adding NanoLuc luciferase and a cell-permeant prosubstrate to cells in culture. Viable cells reduce the proprietary prosubstrate to generate a substrate for NanoLuc luciferase. This substrate diffuses from cells into the surrounding culture medium, where it is rapidly used by the NanoLuc Enzyme to produce a luminescent signal. The signal correlates with the number of viable cells, making the assay well suited for cytotoxicity studies.
Tox21 Assay Protocol Summary:
The mixture of Hek293 cell suspension and reagents were dispensed at 600cells/6 ul/well in 1536-well tissue culture treated black solid bottom plates using a Multidrop dispenser. After the assay plates were incubated at a 37 C/5% CO2 incubator for 5 hours, 23 nL of compounds dissolved in DMSO, positive and negative controls was transferred to the assay plate by a pintool work station. The plates were incubated at 37 C for 40 hours. The luminescence intensity were measured at 0h, 8h, 16h, 24h, 32h and 40h time points using ViewLux plate reader during compound treatment.
Potency means the concentration at half of the fitted maximal effect.

Compound | Potency
CCCCC/C=C\C/C=C\CCCCCCCC(=O)O | inactive
ClCCl | inactive
O=S(=O)(O)c1ccccc1/C=C/c1ccc(-c2ccc(/C=C/c3ccccc3S(=O)(=O)O)cc2)cc1 | inactive
Cc1ccc(C(C)C)cc2c(C)ccc1-2 | inactive
OCC(F)(F)F | inactive
CCCCNS(=O)(=O)c1ccc(C)cc1 | inactive
CC(C)(C)c1ccc(C(O)CCCN2CCC(C(O)(c3ccccc3)c3ccccc3)CC2)cc1 (stereo not given) | 5.35 µM (active)
Cc1cccc(C(=O)O)c1O | inactive
CCC(C)(CCC(C)C)C(=O)[O][Sn]([CH3])([CH3])[O]C(=O)C(C)(CC)CCC(C)C (stereo not given) | inactive
O=S(=O)(O)c1ccc(Nc2nc(Nc3ccc(/C=C/c4ccc(Nc5nc(Nc6ccc(S(=O)(=O)O)cc6)nc(N(CCO)CCO)n5)cc4S(=O)(=O)O)c(S(=O)(=O)O)c3)nc(N(CCO)CCO)n2)cc1 | inactive
C1CCC(SSC2CCCCC2)CC1 | inactive
CC1(C)CC(O)CC(C)(C)N1 | inactive
CCOc1ccc2ccccc2c1C(=O)N[C@@H]1C(=O)N2[C@@H]1SC(C)(C)[C@@H]2C(=O)O | inactive
Clc1sc(Cl)c(Cl)c1Cl | inactive
CCCCOC(=O)CO | inactive
CCC(CC)C(C)CCOC(C)=O (stereo not given) | inactive
Nc1nc2c(ncn2COCCO)c(=O)[nH]1 | inactive
CN(C)c1ccc(C(=C2C=CC(=[N+](C)C)C=C2)c2ccc(N(C)C)cc2)cc1 | 5.47 µM (active) and 7.76 µM (active) and 3.01 µM (active)
CC1(C)CCC[C@]2(C)[C@H]3CCO[C@]3(C)CC[C@@H]12 | inactive
CCC(CC)(CC(=O)Nc1cccc(/C=C/c2nc(C3CCC3)cs2)c1)C(=O)O | inactive

Compound | Potency
Fc1ccc(C(c2ccc(F)cc2)N2CCNCC2)cc1 | inactive
O=C1NC(=O)[C@@H]2CC=CC[C@H]12 | inactive
OC[C@@H](O)[C@@H](O)CO | inactive
O=C1c2ccccc2C(=O)N1SC1CCCCC1 | 34.6 µM (active) and 34.7 µM (active)
CCN1C(=O)c2ccccc2C1Nc1ccc(OCCN2CCCCC2)cc1 (stereo not given) | 4.77 µM (active)
CCCCCCCCCCCCCC[N+](C)(C)Cc1ccccc1 | 5.58 µM (active) and 6.74 µM (active) and 5.01 mM (active)
CCCCCCOC(=O)C(C)CC (stereo not given) | inactive
CCCc1ccc(OCC(=O)N2CCN(C(=O)COc3ccc(CCC)cc3OC)CC2)c(OC)c1 | 9.52 µM (active)
c1ccc(SSc2ccccc2)cc1 | inactive
C=CCn1c(=O)n(CC=C)c(=O)n(CC=C)c1=O | inactive
c1ccsc1 | inactive
Cc1c(C)c2c(c(C)c1O)CC[C@@](C)(CCC[C@H](C)CCC[C@H](C)CCCC(C)C)O2 | inactive
C=CC(=O)Nc1cc2c(Nc3ccc(F)c(Cl)c3)ncnc2cc1OCCCN1CCOCC1 | 10.7 µM (active)
Cc1cc(C(C)(C)C)cc(C)c1CC1=NCCN1 | inactive
O=C(Oc1ccccc1)Oc1ccccc1 | inactive
O=C1C(c2[nH]c3ccc(S(=O)(=O)O)cc3c2O)=Nc2ccc(S(=O)(=O)O)cc21 | inactive
C#Cc1ccc(-c2ccccc2F)cc1 | inactive
OC1CCC(C2CCCCC2)CC1 (stereo not given) | inactive
O=C(Nc1ccc2c(O)c(N=Nc3ccc(N=Nc4ccc(S(=O)(=O)O)cc4)cc3)c(S(=O)(=O)O)cc2c1)c1ccccc1 | inactive
O=c1[nH]c2ccccc2n1CCCN1CCN(C(c2ccccc2)c2ccccc2)CC1 | 19 µM (active)
